Source: PubChem BioAssay (National Center for Advancing Translational Sciences (NCATS))
Shown are actives, neighbours in structure and some others; about 19% of the full set was active somewhere.
HT1080 IDH1KD tx: qHTS for induction of synthetic lethality in tumor cells producing 2HG: qHTS for the HT-1080-IDH1KD cell line; HT-1080 IDH1 knockdown viability, ATP luminescence, 48 h; Potency, µM (highest dose often 46.1 µM), for the others: at the highest dose activity, negative = toxicity, usual class: cytotoxic; actives 2% (n = 360,000); AID 686971, 2013;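 further: potency means the concentration at half of the fitted maximal effect; 0% = DMSO wells and -100% = cell-free medium wells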
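CellTiter-Glo luminescence after 48 h compound exposure at 37 degrees C of IDH1-knockdown HT-1080 cells in 5% FBS RPMI. %Activity scaled between DMSO wells and cell-free media wells, with curves fitted and assigned curve classes.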
TDP1 cell noCPT: qHTS for Inhibitors of human tyrosyl-DNA phosphodiesterase 1 (TDP1): qHTS in cells in absence of CPT; AID 686978, 2013; actives 15% (n = 420,000); Potency, µM (series often up to 46.2 µM), without a hit: at the highest dose activity change, negative = growth inhibition, actives largely listed as inhibitors; DT40 Tdp1-/- hTDP1 cells, no CPT, ATP luminescence, 48 h; further: potency means the concentration at half of the fitted maximal effect; nearly all actives have a fitted effect of over 55% in size
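Stably hTDP1-transfected Tdp1-null chicken DT40 cells were treated with library compounds minus camptothecin and grown for at least 48 hr at 37 °C, after which cellular ATP was quantified by luminescence.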
ELG1 DNA repair: qHTS screen for small molecules that inhibit ELG1-dependent DNA repair in human embryonic kidney (HEK293T) cells expressing luciferase-tagged ELG1; HEK293T ELG1-luciferase reporter, luminescence, 16 h; DNA damage induced by 5-fluorouridine; Potency, µM (series often up to 46.1 µM), for the others: at the highest dose activity change, negative = inhibition, hits mostly inhibitors; actives 2.3% (n = 330,000); AID 504467, 2011; further: potency means the concentration at half of the fitted maximal effect; nearly all actives have a fitted effect of over 55% in size
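In this reporter screen, reduction of luminescence relative to DMSO vehicle indicated activity. Compounds and 5-fluorouridine were added together to 2,000 cells per well, incubated for 16 hr at 37 °C, then developed with ONE-Glo.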
DT40 TDP1 CPT: qHTS for Inhibitors of human tyrosyl-DNA phosphodiesterase 1 (TDP1): qHTS in cells in presence of CPT; chicken DT40 Tdp1-/-;hTDP1 cells + 20 nM CPT, ATP luminescence, 48 h; Potency, µM (series often up to 46.2 µM), without a hit: at the highest dose activity change, negative = growth inhibition, most hits filed as inhibitors; actives 12% (n = 420,000); AID 686979, 2013; further: potency means the concentration at half of the fitted maximal effect; nearly all actives have a fitted effect of over 55% in size
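Chicken DT40 Tdp1-/- cells stably complemented with human TDP1 were seeded at 400 cells/well in medium containing 20 nM camptothecin, exposed to pin-transferred compounds, and grown at 37 °C for at least 48 hr. Viability was read as ATP luminescence.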
HT1080NT lethal: qHTS for induction of synthetic lethality in tumor cells producing 2HG: qHTS for the HT-1080-NT fibrosarcoma cell line | HT-1080-NT fibrosarcoma viability, CellTiter-Glo ATP luminescence, 48 h | Potency, µM (highest dose often 46.1 µM), without a hit: at the highest dose activity, negative = less viability, usual class: cytotoxic | actives 1.6% (n = 360,000) | AID 686970, 2013;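 further: NT is the 2HG producing partner of a matched IDH1 knockdown line; potency means the concentration at half of the fitted maximal effect; 0% = DMSO-treated cells and -100% = media-only wells without cells; nearly all actives have a fitted effect of over 55% in size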
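Toxicity toward the 2HG-producing NT line was scored as %Activity, normalised to DMSO and no-cell wells, from CellTiter-Glo luminescence after 48 hours' treatment.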
IL-1B inflam inh: qHTS for Inhibitors of Inflammasome Signaling: IL-1-beta AlphaLISA Primary Screen; THP-1 LPS/ATP IL-1B secretion, AlphaLISA, 16 h; hits give low values; activity change, % at 57.5 µM; actives 4.7% (n = 360,000); AID 743279, 2014; in the data active means activity change below about -50%; inconclusive means mostly about -30% to -49%
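Secreted IL-1B measured by AlphaLISA bead assay after 16 h compound exposure of THP-1 cells; compounds (final up to 57.5 uM) added 1 h before LPS (250 ng/mL) and ATP (1.25 mM) stimulation; lower signal means less secretion.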
Starred values were filed as active, the others as inactive; [ ] = dose if it differs, or a comment. Unless noted, the call rests on the fitted dose curve; in most records, active means well fitted curve in the direction sought with a large enough effect; inconclusive means small, poorly fitted or top-dose-only effect, or another doubt; inactive means no such curve, though single readings can be large; an effect the other way counts as inactive or inconclusive. Unless noted, on the % scale 0 is the no-effect control and ±100 the full control effect.

How did CN(C)c1ccc(/C=C/c2ccnc3c(Cl)ccc(Cl)c23)cc1 do in these assays?
TDP1 cell noCPT: 10µM*; DT40 TDP1 CPT: 11µM*

Results for CCCCOC(=O)c1ccc(Nc2ncnc3c2cnn3-c2cccc(C)c2)cc1 ?
TDP1 cell noCPT: -14%; DT40 TDP1 CPT: -25%

How did Cc1cc(OCC(=O)NCCc2c[nH]c3ccccc23)c2c(C)c(C)c(=O)oc2c1 do in these assays?
HT1080 IDH1KD tx: -4%; TDP1 cell noCPT: inconclusive; ELG1 DNA repair: inconclusive; DT40 TDP1 CPT: inconclusive; HT1080NT lethal: 1%; IL-1B inflam inh: 10

Results for O=C(Nc1ccccc1)c1oc2ccccc2c1NC(=O)C1CC1 ?
HT1080 IDH1KD tx: 1%; TDP1 cell noCPT: inconclusive; ELG1 DNA repair: -2%; DT40 TDP1 CPT: inconclusive; HT1080NT lethal: 8%; IL-1B inflam inh: -1

What do the screens show for `CCN1CCN(C(=O)Cn2ncc3c4ccccc4n(Cc4ccccc4F)c3c2=O)CC1`?
TDP1 cell noCPT: 18µM*; DT40 TDP1 CPT: 15µM*

How did COc1cc(-c2cc(C(=O)Nc3ccccc3N3CCOCC3)c3ccccc3n2)cc(OC)c1OC do in these assays?
HT1080 IDH1KD tx: 9%; TDP1 cell noCPT: 21µM*; ELG1 DNA repair: 5.8µM*; DT40 TDP1 CPT: 18µM*; HT1080NT lethal: 1%; IL-1B inflam inh: -67*

What do the screens show for `CCN(CC)CCNC(=O)CN1C(=O)CSc2ccc(S(=O)(=O)N3CCOCC3)cc21`?
HT1080 IDH1KD tx: -1%; TDP1 cell noCPT: 10%; DT40 TDP1 CPT: -1%; HT1080NT lethal: 8%; IL-1B inflam inh: 9

Results for COc1ccc(C)cc1NC(=O)CSc1nc(=O)n(Cc2cccnc2)c2c1CCC2 ?
TDP1 cell noCPT: 18µM*; DT40 TDP1 CPT: inconclusive

How did CCN1CCN(C(=O)Cn2ncc3c4ccccc4n(Cc4ccccc4)c3c2=O)CC1 do in these assays?
TDP1 cell noCPT: 15µM*; DT40 TDP1 CPT: 16µM*

Results for C#CCN(C[C@@H]1[C@@H](OC(=O)NCc2ccco2)[C@@H](OC(=O)NCc2ccco2)Cn2c(=O)ccc(=O)n21)S(=O)(=O)c1ccc(C)cc1 ?
HT1080 IDH1KD tx: inconclusive; TDP1 cell noCPT: 4.6µM*; DT40 TDP1 CPT: 4.6µM*; HT1080NT lethal: 15µM*; IL-1B inflam inh: -109*

What do the screens show for `CC(C)(C)C1CCC(C(=O)Nc2nccs2)CC1` (stereo unspecified)?
HT1080 IDH1KD tx: 11%; TDP1 cell noCPT: 23µM*; ELG1 DNA repair: inconclusive; DT40 TDP1 CPT: inconclusive; HT1080NT lethal: 11%; IL-1B inflam inh: 20

What do the screens show for `CCN(CC)CCC(c1ccc2c(c1)OCO2)c1c(O)cc(OC)cc1OC` (stereo unspecified)?
HT1080 IDH1KD tx: -15%; TDP1 cell noCPT: 18µM*; ELG1 DNA repair: 0%; DT40 TDP1 CPT: 21µM*; HT1080NT lethal: -6%; IL-1B inflam inh: -26

Results for Cc1ccc(Cl)cc1NC(=O)COC(=O)CCN1C(=O)C2CC=CCC2C1=O (stereo unspecified) ?
HT1080 IDH1KD tx: -4%; TDP1 cell noCPT: -12%; ELG1 DNA repair: -1%; DT40 TDP1 CPT: -4%; HT1080NT lethal: 0%; IL-1B inflam inh: 4

Results for COc1cccc(CNC(=O)c2ccc3nc(-c4ccccc4)c(-c4ccccc4)nc3c2)c1OC ?
TDP1 cell noCPT: inconclusive; DT40 TDP1 CPT: 23µM*

Results for CC(C)OP(=O)(OC(C)C)/C(C=O)=N\Nc1ccc([N+](=O)[O-])cc1 ?
HT1080 IDH1KD tx: 16µM*; TDP1 cell noCPT: inconclusive; ELG1 DNA repair: 23µM*; DT40 TDP1 CPT: 16µM*; HT1080NT lethal: 21µM*; IL-1B inflam inh: -90*

Results for Fc1cccc(CN(C2=NCCN2)c2c(Cl)cccc2Cl)c1 ?
HT1080 IDH1KD tx: -21%; TDP1 cell noCPT: 21µM*; ELG1 DNA repair: inconclusive; DT40 TDP1 CPT: inconclusive; HT1080NT lethal: inconclusive; IL-1B inflam inh: -16

How did O=C(NCCN1Cc2ccccc2OC(c2ccsc2)C1)c1ccc2[nH]ccc2c1 (stereo unspecified) do in these assays?
TDP1 cell noCPT: -25%; DT40 TDP1 CPT: -2%[9.04 µM]

Results for C/C(=N\NC(=S)NC1CCCCC1)c1c(F)cccc1F ?
HT1080 IDH1KD tx: -27%; TDP1 cell noCPT: inconclusive; ELG1 DNA repair: inconclusive; DT40 TDP1 CPT: inconclusive; HT1080NT lethal: -3%; IL-1B inflam inh: 16

What do the screens show for `COCCNC(=O)/C(C#N)=C/c1ccc(-c2ccc(OC)cc2[N+](=O)[O-])o1`?
HT1080 IDH1KD tx: 11%; TDP1 cell noCPT: -3%; ELG1 DNA repair: 4%; DT40 TDP1 CPT: -4%; HT1080NT lethal: 11%; IL-1B inflam inh: -5

What do the screens show for `CC1(C)CC(=O)C(C=Nc2ccc(O)cc2)=C(O)C1`?
HT1080 IDH1KD tx: -2%[9.24 µM]; TDP1 cell noCPT: 23µM*; ELG1 DNA repair: inconclusive; DT40 TDP1 CPT: inconclusive; HT1080NT lethal: inconclusive; IL-1B inflam inh: 26

How did CCOC(=O)C1CCCN(CCC(=O)Nc2ccc(OC)cc2OC)C1 (stereo unspecified) do in these assays?
TDP1 cell noCPT: -1%; DT40 TDP1 CPT: 8%

Results for CCCCNC(=O)C1CCN(S(=O)(=O)N2CCOCC2)CC1 ?
HT1080 IDH1KD tx: -2%; TDP1 cell noCPT: 4%; ELG1 DNA repair: 23%; DT40 TDP1 CPT: 12%; HT1080NT lethal: 0%; IL-1B inflam inh: -9

How did C=C(c1ccccc1Cl)[n+]1ccccc1 do in these assays?
HT1080 IDH1KD tx: -14%; TDP1 cell noCPT: 7.3µM*; ELG1 DNA repair: -20%; DT40 TDP1 CPT: 12µM*; HT1080NT lethal: -11%; IL-1B inflam inh: 12

What do the screens show for `O=C(CC1C(=O)NCCN1Cc1cccc(F)c1)NC1CCCCC1` (stereo unspecified)?
HT1080 IDH1KD tx: 8%; TDP1 cell noCPT: 4%; ELG1 DNA repair: -4%; DT40 TDP1 CPT: 10%; HT1080NT lethal: 2%; IL-1B inflam inh: 11
